From PubChem BioAssay (NCI) come the findings set out here.

Compounds without any hit were thinned out: in the full panel of roughly 83,000, 20% have a hit.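 A percent growth of 40 corresponds to 60% growth inhibition; 0 means no net growth; -100 means all cells died. Active threshold: below 10.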 Values without a mark were called inactive. Active and inactive are the calls of the source.

Among the test systems are NCI-H23 lung; NCI-H226 lung; NCI-H322M lung; HOP-62 NSCLC; NCI-H460 lung; HOP-92 NSCLC; NCI-H522 lung; A549/ATCC NSCLC; 786-0 renal; COLO 205 colon.
Assay in all cases: NCI-60 one-dose screen, 48 h (100 = growth as untreated, 0 = no growth, -100 = all killed)
What all share (settings): 10 µM unless noted

As to `Cc1ccc(C2CC(c3ccc(Nc4nc(NCCO)nc(Nc5ccc(Cl)cc5)n4)cc3)=Nc3c(N)nc(N)nc3N2)cc1` (stereo not given), the growth in the test with NCI-H23 lung was -81.8% (active); with NCI-H226 lung it was 49.7%; in the test on NCI-H322M lung, -89.8% (active); with HOP-62 NSCLC, -86.4% (active); in the test with NCI-H460 lung it was -84.8% (active); in the test with HOP-92 NSCLC, 53.4%. Besides, the growth in the test on NCI-H522 lung is -69.4% (active); in the test with A549/ATCC NSCLC it was 57.9%; with 786-0 renal it was -91.9% (active); in the test with COLO 205 colon, 29.9%.
Consider `O=[N+]([O-])c1ccc(-c2nnc(SCc3ccc(O)c4ncccc34)n2-c2ccccc2)cc1`, for which the growth in the test on NCI-H23 lung is 13.7%; with NCI-H226 lung it was 87.3%; in the test on NCI-H322M lung, 41.7%; in the test with HOP-62 NSCLC, 23.2%; in the test with NCI-H460 lung, 5.75% (active); in the test on HOP-92 NSCLC, -24.4% (active). Moreover, the growth in the test on NCI-H522 lung is 9.93% (active); in the test on A549/ATCC NSCLC, 22.4%; in the test on 786-0 renal, 30.8%; in the test with COLO 205 colon, 110%.
Consider `CCOC(=O)c1c(NCC(=O)Nc2ccc(Br)cc2)sc2c1CCCC2`, for which the growth in the test with NCI-H23 lung was 26.3%; in the test on NCI-H226 lung, 40.7%; with NCI-H322M lung, 85.6%; in the test with HOP-62 NSCLC, 69.2%; with NCI-H460 lung, 68.9%; in the test on HOP-92 NSCLC, 67.7%. Besides, the growth in the test with NCI-H522 lung was -48.8% (active); in the test with A549/ATCC NSCLC it was 73.2%; with 786-0 renal, 21.2%; in the test with COLO 205 colon, 33.3%.
`COc1ccc(-c2nc3cc(Cl)c(Cl)cc3n2CC(=O)N=Nc2c(O)[nH]c3ccc(Cl)cc23)cc1`: the growth in the test on NCI-H23 lung is 21.2%; in the test with NCI-H226 lung, -8.97% (active); in the test on NCI-H322M lung, 46.1%; in the test with HOP-62 NSCLC, 0.657% (active); in the test on NCI-H460 lung, 16.9%; in the test on HOP-92 NSCLC, -28% (active). Moreover, the growth is 37.6% in the test with NCI-H522 lung, 18.5% in the test on A549/ATCC NSCLC, 24.7% in the test on 786-0 renal and -3.46% (active) in the test with COLO 205 colon.
`CC(=O)Nc1ccc(NC(=O)Nc2cccc(-c3nc(-c4ccc(NC(=O)c5cccs5)cc4Cl)no3)c2)cc1C(F)(F)F`: the growth with NCI-H23 lung was -60.2% (active); with NCI-H226 lung, -41.2% (active); in the test on NCI-H322M lung it was -8.96% (active); in the test on HOP-62 NSCLC, -74.8% (active); in the test on NCI-H460 lung, -59.4% (active); in the test on HOP-92 NSCLC, -46.8% (active). The growth was -39.6% (active) in the test on NCI-H522 lung, -27.1% (active) in the test with A549/ATCC NSCLC, -43.4% (active) in the test on 786-0 renal and -64.4% (active) in the test on COLO 205 colon.
For `Clc1ccccc1/C=C/c1nn2c(-c3ccncc3)nnc2s1`, the growth in the test on NCI-H23 lung was 99%; in the test on NCI-H226 lung it was 91%; in the test on NCI-H322M lung, 100%; in the test with HOP-62 NSCLC it was 108%; in the test on NCI-H460 lung, 102%; in the test on HOP-92 NSCLC, 103%. For the same compound, the growth with NCI-H522 lung was 101%; in the test with A549/ATCC NSCLC, 106%; in the test with 786-0 renal, 96.9%; with COLO 205 colon it was 115%.
Turning to `CC(C)(C)n1nnnc1C(Nc1nccs1)c1cc2cccc3ccc4cccc1c4c32` (stereo not given), the growth in the test with NCI-H23 lung was 100%; in the test with NCI-H226 lung, -13% (active); in the test with NCI-H322M lung, 95.5%; in the test on HOP-62 NSCLC, 84.9%; with NCI-H460 lung, 99.8%; with HOP-92 NSCLC it was 103%. The growth in the test with NCI-H522 lung was 100%; with A549/ATCC NSCLC, 108%; in the test on 786-0 renal, 107%; with COLO 205 colon, 104%.
In the case of `CS(=O)(=O)c1ccc2c(c1)c1c(n2C(=O)c2ccc(Cl)cc2)CCCC1`, the growth in the test with NCI-H23 lung was 45%; in the test on NCI-H226 lung, 60.9%; in the test with NCI-H322M lung, 43.8%; with HOP-62 NSCLC, 43.1%; in the test with NCI-H460 lung, 12.3%; with HOP-92 NSCLC, 35%. For the same compound, the growth is -44.2% (active) with NCI-H522 lung, 50.6% with A549/ATCC NSCLC, 43.6% in the test on 786-0 renal and -1.12% (active) in the test on COLO 205 colon.
For `CC(=O)Nc1ccc(NC(=O)Nc2cccc(-c3nc(-c4ccc(NC(=O)c5cccnc5)cc4Cl)no3)c2)cc1C(F)(F)F`, the growth in the test with NCI-H23 lung is -63.3% (active); in the test on NCI-H226 lung it was -55.2% (active); with NCI-H322M lung, -34.2% (active); in the test with HOP-62 NSCLC, -58.1% (active); in the test on NCI-H460 lung, -64.9% (active); in the test with HOP-92 NSCLC, -65.6% (active). The growth with NCI-H522 lung is -46.3% (active); in the test with A549/ATCC NSCLC, -1.13% (active); in the test with 786-0 renal, -35.6% (active); in the test on COLO 205 colon it was -53.1% (active).
In the case of `C#C[C@]1(O)CC[C@H]2[C@@H]3CC=C4c5sc(Nc6cccc(Cl)n6)nc5CC[C@]4(C)[C@H]3CC[C@@]21C`, the growth with NCI-H23 lung is 16.1%; with NCI-H226 lung it was 19.8%; in the test on NCI-H322M lung, 44.5%; in the test on HOP-62 NSCLC it was -8.39% (active); in the test on NCI-H460 lung, -2.3% (active); with HOP-92 NSCLC, -5.56% (active). The growth in the test with NCI-H522 lung is -17.7% (active); with A549/ATCC NSCLC it was 18.5%; with 786-0 renal it was -54.8% (active); in the test with COLO 205 colon, 34.5%.
On to `CC(C)=CCc1c2c(c(O)c3c1O[C@]14C(=C[C@@H]5C[C@H]1C(C)(C)O[C@@]4(C/C=C(/C)C(=O)O)C5=O)C3=O)CC(O)C(C)(C)O2` (stereo not given in full), for which the growth in the test with NCI-H23 lung is -60.3% (active); in the test on NCI-H226 lung it was 18.4%; in the test on NCI-H322M lung it was 11.6%; with HOP-62 NSCLC, -19.3% (active); with NCI-H460 lung it was -33.2% (active); in the test with HOP-92 NSCLC, -8.8% (active). Moreover, the growth with NCI-H522 lung was -53.9% (active); with A549/ATCC NSCLC it was -9.15% (active); in the test with 786-0 renal, -39.6% (active); in the test with COLO 205 colon it was -67% (active).
Take `COc1ccc(NC(=O)[C@H](C)NC(=O)OC(C)(C)C)cc1C(=O)Nc1cccc(-c2cc(=O)c3c(OC)c(OC)c(OC)cc3o2)c1`: the growth was -24.8% (active) in the test on NCI-H23 lung; 16% in the test with NCI-H226 lung; -0.408% (active) in the test with NCI-H322M lung; -17.5% (active) with HOP-62 NSCLC; -21.4% (active) in the test with NCI-H460 lung; -50% (active) in the test on HOP-92 NSCLC. For the same compound, the growth was -46.4% (active) with NCI-H522 lung, 7.37% (active) in the test on A549/ATCC NSCLC, 0.528% (active) in the test with 786-0 renal and -70% (active) with COLO 205 colon.
Turning to `COc1cc(C2=NN(C(C)=O)C(c3ccc(N4CCOCC4)cc3)C2)cc(OC)c1OC` (stereo not given), the growth in the test on NCI-H23 lung was 86.8%; in the test on NCI-H226 lung, 96.5%; in the test with NCI-H322M lung it was 88.1%; with HOP-62 NSCLC it was 91.8%; with NCI-H460 lung it was 103%; with HOP-92 NSCLC, 92.4%. Moreover, the growth in the test on NCI-H522 lung was 89.7%; in the test with A549/ATCC NSCLC, 104%; in the test on 786-0 renal, 95.5%; in the test on COLO 205 colon, 106%.
